We go through 28 compounds from PMC4336329 (PLoS ONE, 2015).

SMILES strings stand for the structures. Hit rate of the full screen: of about 310,000 compounds, about 2,200 (0.71%) showed an effect of 50% or more. Effects have a minus sign here. The sample as a whole holds a higher share of strong results than the screen did.

human ether-à-go-go-related gene (hERG) potassium channel, sequence (Q12809 whole entry, looked up): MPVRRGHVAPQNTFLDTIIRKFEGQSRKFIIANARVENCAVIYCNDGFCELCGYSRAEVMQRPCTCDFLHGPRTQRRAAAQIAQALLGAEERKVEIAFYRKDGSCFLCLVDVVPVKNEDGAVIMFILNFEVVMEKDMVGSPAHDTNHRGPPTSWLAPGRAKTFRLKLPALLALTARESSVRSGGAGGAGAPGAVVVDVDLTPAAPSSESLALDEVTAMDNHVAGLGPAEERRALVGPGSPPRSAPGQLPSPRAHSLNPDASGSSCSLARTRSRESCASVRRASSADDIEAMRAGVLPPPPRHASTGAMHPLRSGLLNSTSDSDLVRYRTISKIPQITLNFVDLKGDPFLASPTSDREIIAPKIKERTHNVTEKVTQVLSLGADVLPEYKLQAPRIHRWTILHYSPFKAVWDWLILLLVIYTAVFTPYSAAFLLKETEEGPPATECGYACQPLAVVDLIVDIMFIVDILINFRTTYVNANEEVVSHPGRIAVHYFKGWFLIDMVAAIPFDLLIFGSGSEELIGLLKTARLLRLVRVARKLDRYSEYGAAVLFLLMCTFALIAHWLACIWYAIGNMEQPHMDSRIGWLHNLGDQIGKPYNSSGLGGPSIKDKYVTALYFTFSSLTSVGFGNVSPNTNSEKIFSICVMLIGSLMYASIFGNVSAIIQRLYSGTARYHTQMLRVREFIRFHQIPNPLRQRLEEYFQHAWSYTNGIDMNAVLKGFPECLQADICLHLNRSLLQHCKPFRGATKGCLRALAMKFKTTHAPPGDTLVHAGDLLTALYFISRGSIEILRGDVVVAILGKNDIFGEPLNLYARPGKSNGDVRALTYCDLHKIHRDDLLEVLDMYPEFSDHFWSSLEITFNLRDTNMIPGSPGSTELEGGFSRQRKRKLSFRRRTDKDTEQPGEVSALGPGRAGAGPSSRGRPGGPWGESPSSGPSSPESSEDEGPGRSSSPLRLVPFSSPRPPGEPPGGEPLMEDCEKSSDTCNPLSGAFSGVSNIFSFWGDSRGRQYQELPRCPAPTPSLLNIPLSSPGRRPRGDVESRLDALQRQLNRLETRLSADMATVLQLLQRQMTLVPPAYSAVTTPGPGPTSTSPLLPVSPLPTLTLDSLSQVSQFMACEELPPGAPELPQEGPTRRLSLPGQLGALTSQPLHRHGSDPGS

For this assay, the target named is human ether-à-go-go-related gene (hERG) potassium channel (human, UniProt Q12809). Description: primary screen, population patch clamp on CHO cells stably expressing hERG; higher = less effect of the substance. The protocol:
Briefly, Chinese hamster ovary (CHO) cells stably expressing the hERG channel were dislodged from tissue culture flasks and dispensed into PPC plates. […] During the recording, background leak currents were estimated by a 100 ms step to -80 mV from an initial holding potential of -70 mV and subtracted from the subsequent current measurement. The campaign was conducted in two phases using slight differences in recording protocol. In the first phase, the initial voltage pulse used a 100 ms step to -30 mV from a holding potential of -70 mV, a 2 s conditioning step to +25 mV, and a 2 s test step to -30 mV. During the second phase of the screen, the potential during the conditioning step was raised to +45 mV. In both phases of the campaign, a secondary voltage pulse was applied using the same parameters as the second phase initial pulse. The initial and secondary pulses were applied in the absence of compound, and upon application of 1 μM and 10 μM test concentrations. Small molecule effects on hERG current density were quantified by […].
Take `COCCCN1C(=O)C(=O)/C(=C(/O)c2ccc(S(=O)(=O)N3CCCCC3)cc2)C1c1cccc(OC)c1` (stereo not shown): the “hERG current change (%, negative = inhibition) at 1uM” value is listed as 2.22%.
To `CS(=O)(=O)N1CCN(C(=O)c2ccc(-c3ccccc3)cc2)CC1` belongs 9.18%; to `COc1ccc(CN2CCC(Oc3ccc(C(=O)NCc4ccccn4)cc3)CC2)c(F)c1`, 7.46%; to `COc1ccc(-c2cc3ccccc3n2CC(O)CN2CCOCC2)cc1` (stereo not shown), 2.37%.
Regarding `Cc1cc2[nH]c3c(c[n+](C)c4ccccc34)c2cc1C.[I-]`, the “hERG current change (%, negative = inhibition) at 1uM” value is given as -75.9%.
`COc1ccc(C(=O)N2CCC(C(=O)Nc3ccc(OC)c(OC)c3)CC2)cc1`: the “hERG current change (%, negative = inhibition) at 1uM” value worked out at 10.7%.
To `CC(=O)N1CCN(c2ccc([N+](=O)[O-])c(-n3nc(C)cc3C)c2)CC1` belongs -9.97%; to `O=C(CCN1CCOCC1)Nc1ccc2c(c1)CCC2`, 3.78%; to `CCOC(=O)c1ccc(NC(=S)N(CCCN(CC)CC)Cc2ccco2)cc1`, -57.9%.
Consider `O=CNc1ccc(OP(=O)(Oc2ccccc2)Oc2ccccc2)cc1`, for which the “hERG current change (%, negative = inhibition) at 1uM” value was 1.71%.
To `c1ccc(Cn2ncc3ccccc32)cc1` belongs 10.6%; to `COc1ccc(S(=O)(=O)N2CCN(C3CCN(Cc4ccccc4)CC3)CC2)cc1`, -15.6%; to `O=C(NCCc1ccc(Cl)cc1)c1cccnc1`, 9.38%.
To `CC1=Nc2cc(C(=O)NCCCN3CCOCC3)ccc2Sc2c(C)ccc(C)c21` belongs 14.7%; to `COc1ccc(CCNC(=O)/C=C/c2ccc3ccccc3n2)cc1OC`, 10.9%; to `CCOc1ccccc1NC(=O)CSc1nc2ccccc2c(=O)n1CC1CCCO1` (stereo not shown), -35.6%.
The same measure for `O=C(NCc1cccnc1)c1ccc(CS(=O)(=O)Cc2ccc(Cl)cc2)o1`: 3.03%; for `N=c1c(C(=O)NCC2CCCO2)cc2c(=O)n3ccccc3nc2n1C1CCCCC1` (stereo not shown): -79.2%.
In the case of `CCOc1ccc2nc(NC(=O)Cc3cccs3)sc2c1`, the “hERG current change (%, negative = inhibition) at 1uM” value is listed as 6.15%.
To `O=C(Nc1ccc(-c2csc(-c3ccccc3)n2)cc1)c1ccccc1Cl` belongs 16.9%.
To `COc1ccc(CCC(=O)Nc2nc3ccccc3[nH]2)cc1OC` belongs -51.1%; to `COc1ccc(CCn2c(=N)c(C(=O)NCC3CCCO3)cc3c(=O)n4cccc(C)c4nc32)cc1OC` (stereo not shown), -87.1%; to `O=S(=O)(c1ccc(Cl)cc1)N1CCC(O)(CN2CCN(Cc3ccccc3)CC2)CC1`, -75.6%.
To `COc1ccc(C(C(O)C(=O)c2c[nH]c3ccccc23)N2CCN(c3ccccc3)CC2)cc1` (stereo not shown) belongs 4.75%; to `CCOC(=O)C1(Cc2cccc(OC)c2)CCN(Cc2cccnc2)CC1`, 11.5%; to `CC(=O)c1ccc(N2CCN(C(=O)C3CCCN3S(=O)(=O)c3cccc4nsnc34)CC2)cc1` (stereo not shown), 14.6%.
In the case of `Cc1ccc(C(=O)NCC(=O)N2CCCCCCC2)cc1`, the “hERG current change (%, negative = inhibition) at 1uM” value came to 20.7%.
Turning to `CCOC(=O)c1ccc2c(c1)n(CCCS(=O)(=O)[O-])c(/C=C/c1ccc(Cl)cc1)[n+]2CC`, the “hERG current change (%, negative = inhibition) at 1uM” value is -7.29%.
